Reference: article PMC7862700, “An all-to-all approach to the identification of sequence-specific readers for epigenetic DNA modifications on cytosine”

Columns and labels:
Assay in all cases: DAPPL (digital affinity profiling via proximity ligation, sequencing); 10 mM Tris-HCl pH 7.5, 50 mM NaCl, 1 mM DTT, 4% glycerol, room temperature, 30 min; GST-TFs on glutathione beads, 16-mer random dsDNA library, 0.1% formaldehyde crosslink after washing; high values mean tight binding
FEV = biological target: T1, FEV (Homo sapiens, UniProt Q99581 1-238); details: protein: recombinant; tags: N-terminal GST; dsDNA, one strand shown
T1 sequence: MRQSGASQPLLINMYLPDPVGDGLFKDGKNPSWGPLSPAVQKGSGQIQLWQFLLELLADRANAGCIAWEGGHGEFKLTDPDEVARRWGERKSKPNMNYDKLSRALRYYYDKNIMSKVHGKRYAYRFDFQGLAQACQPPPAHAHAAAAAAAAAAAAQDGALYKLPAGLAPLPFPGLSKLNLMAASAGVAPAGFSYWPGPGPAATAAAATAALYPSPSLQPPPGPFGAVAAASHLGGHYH
In short: (§1)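 Binding signal is each hexamer's read frequency for a factor divided by its frequency in the tag-only sample. The factors were GST-fused human transcription factors from yeast, captured on glutathione beads, DNA-barcoded and pooled with that sample. Pools were incubated with 200 nmole of a random double-stranded 16-mer DNA library in Tris/NaCl/DTT/glycerol buffer at room temperature for 30 min, then washed, crosslinked with 0.1% formaldehyde, proximity-ligated with BsaI/T4 ligase (1 h, 37 °C), PCR-amplified and sequenced on an Illumina NextSeq500.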

ETV5 = ETV5 (Homo sapiens, UniProt P41161 1-510); details: protein: recombinant; tags: N-terminal GST; dsDNA, one strand shown
ETV5, sequence (P41161 whole entry): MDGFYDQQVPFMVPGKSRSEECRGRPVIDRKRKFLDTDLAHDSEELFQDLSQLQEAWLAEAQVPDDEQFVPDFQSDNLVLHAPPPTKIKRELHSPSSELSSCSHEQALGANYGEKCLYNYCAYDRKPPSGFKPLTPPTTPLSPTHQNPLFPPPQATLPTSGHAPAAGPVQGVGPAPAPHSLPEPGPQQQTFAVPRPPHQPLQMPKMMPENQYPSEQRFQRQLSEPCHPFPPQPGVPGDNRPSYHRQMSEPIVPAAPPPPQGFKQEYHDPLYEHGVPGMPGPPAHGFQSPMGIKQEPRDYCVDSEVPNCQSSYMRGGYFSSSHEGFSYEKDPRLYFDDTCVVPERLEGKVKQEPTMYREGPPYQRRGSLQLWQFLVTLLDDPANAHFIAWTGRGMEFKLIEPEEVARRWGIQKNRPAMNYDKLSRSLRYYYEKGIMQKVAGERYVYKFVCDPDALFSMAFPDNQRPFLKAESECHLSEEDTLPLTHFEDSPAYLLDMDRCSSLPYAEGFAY
In short: as §1

HSF1 = HSF1 (Homo sapiens, UniProt Q00613 1-529); details: protein: recombinant; tags: N-terminal GST; chain copies: 3; dsDNA, one strand shown
HSF1, sequence (Q00613 whole entry): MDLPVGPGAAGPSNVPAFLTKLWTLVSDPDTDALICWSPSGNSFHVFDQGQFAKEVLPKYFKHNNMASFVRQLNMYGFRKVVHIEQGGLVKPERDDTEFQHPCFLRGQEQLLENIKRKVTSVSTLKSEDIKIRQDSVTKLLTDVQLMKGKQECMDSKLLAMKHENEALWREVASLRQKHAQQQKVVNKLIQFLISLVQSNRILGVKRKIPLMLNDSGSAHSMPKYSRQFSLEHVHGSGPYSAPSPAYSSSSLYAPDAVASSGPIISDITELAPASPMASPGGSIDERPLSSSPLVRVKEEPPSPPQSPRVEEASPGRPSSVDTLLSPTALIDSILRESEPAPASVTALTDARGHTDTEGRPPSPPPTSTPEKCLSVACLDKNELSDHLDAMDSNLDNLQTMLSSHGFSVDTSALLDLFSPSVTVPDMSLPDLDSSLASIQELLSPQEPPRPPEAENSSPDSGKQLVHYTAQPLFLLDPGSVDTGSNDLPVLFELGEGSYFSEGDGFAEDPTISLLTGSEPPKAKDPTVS
In short: as §1

SPIC = biological target: T2, SPIC (Homo sapiens, UniProt Q8N5J4 1-248); details: protein: recombinant; tags: N-terminal GST; dsDNA, one strand shown
T2 sequence: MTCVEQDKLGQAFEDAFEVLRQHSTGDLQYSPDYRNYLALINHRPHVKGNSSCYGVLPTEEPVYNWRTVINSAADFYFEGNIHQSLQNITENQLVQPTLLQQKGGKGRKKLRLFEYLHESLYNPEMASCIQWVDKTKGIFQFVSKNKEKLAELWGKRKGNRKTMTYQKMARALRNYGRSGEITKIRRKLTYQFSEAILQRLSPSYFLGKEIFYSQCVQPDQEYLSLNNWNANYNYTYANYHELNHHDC
In short: as §1

ELF4 = ELF4 (Homo sapiens, UniProt Q99607 1-663); details: protein: recombinant; tags: N-terminal GST; dsDNA, one strand shown
ELF4, sequence (Q99607 whole entry): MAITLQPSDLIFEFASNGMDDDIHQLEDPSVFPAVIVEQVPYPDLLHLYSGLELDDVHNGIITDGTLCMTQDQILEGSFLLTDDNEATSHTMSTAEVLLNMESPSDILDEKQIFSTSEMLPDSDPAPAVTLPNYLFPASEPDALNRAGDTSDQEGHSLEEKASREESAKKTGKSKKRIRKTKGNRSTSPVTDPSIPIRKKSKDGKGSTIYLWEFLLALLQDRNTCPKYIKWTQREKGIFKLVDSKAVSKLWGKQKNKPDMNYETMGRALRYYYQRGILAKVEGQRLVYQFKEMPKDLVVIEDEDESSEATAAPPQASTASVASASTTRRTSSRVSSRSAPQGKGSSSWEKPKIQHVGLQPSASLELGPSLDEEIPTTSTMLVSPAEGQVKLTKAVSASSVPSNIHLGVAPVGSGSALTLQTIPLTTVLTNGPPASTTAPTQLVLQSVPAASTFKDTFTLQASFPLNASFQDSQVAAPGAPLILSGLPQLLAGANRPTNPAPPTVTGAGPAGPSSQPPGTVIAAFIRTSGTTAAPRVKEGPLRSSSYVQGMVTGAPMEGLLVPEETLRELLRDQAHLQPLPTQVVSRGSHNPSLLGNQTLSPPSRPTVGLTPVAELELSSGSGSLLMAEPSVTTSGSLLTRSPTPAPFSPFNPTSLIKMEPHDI
In short: as §1

ELK4 = biological target: T3, ELK4 (Homo sapiens, UniProt P28324-2 1-405); details: protein: recombinant; tags: N-terminal GST; dsDNA, one strand shown
T3 sequence: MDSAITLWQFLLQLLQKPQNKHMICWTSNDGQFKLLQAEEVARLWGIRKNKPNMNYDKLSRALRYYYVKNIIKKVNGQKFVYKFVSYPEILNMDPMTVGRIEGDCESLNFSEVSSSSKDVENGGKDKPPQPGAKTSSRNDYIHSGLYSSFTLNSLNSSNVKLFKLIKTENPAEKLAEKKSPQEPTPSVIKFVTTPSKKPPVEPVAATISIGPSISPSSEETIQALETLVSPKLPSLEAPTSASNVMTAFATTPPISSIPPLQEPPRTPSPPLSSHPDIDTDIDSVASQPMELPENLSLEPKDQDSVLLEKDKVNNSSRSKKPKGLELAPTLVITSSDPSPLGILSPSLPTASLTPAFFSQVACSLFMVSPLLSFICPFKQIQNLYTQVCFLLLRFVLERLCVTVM
In short: as §1

ETV2 = biological target: T4, ETV2 (Homo sapiens, UniProt O00321 1-342); details: protein: recombinant; tags: N-terminal GST; dsDNA, one strand shown
T4 sequence: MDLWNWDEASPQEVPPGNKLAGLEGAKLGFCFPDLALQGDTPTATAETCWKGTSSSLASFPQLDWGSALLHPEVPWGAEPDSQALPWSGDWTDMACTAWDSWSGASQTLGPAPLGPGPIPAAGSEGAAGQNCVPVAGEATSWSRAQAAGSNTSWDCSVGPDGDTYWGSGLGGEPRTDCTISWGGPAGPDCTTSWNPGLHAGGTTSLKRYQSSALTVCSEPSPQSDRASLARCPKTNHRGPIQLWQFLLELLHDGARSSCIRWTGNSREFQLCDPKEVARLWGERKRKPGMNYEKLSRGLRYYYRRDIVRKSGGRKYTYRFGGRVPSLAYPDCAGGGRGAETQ
In short: as §1

ELF3 = biological target: T5, ELF3 (Homo sapiens, UniProt P78545 1-371); details: protein: recombinant; tags: N-terminal GST; dsDNA, one strand shown
T5 sequence: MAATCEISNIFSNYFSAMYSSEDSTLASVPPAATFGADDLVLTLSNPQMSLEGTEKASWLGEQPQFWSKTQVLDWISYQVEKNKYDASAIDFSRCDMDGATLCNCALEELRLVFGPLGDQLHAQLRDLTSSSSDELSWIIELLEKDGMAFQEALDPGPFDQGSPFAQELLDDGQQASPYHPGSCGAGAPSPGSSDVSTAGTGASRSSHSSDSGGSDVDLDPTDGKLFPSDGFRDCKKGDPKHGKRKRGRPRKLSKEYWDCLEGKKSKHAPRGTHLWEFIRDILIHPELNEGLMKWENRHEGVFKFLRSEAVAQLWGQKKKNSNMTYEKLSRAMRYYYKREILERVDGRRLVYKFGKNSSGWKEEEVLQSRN
In short: as §1

CRX = CRX (Homo sapiens, UniProt O43186 1-299); details: protein: recombinant; tags: N-terminal GST; dsDNA, one strand shown
CRX, sequence (O43186 whole entry): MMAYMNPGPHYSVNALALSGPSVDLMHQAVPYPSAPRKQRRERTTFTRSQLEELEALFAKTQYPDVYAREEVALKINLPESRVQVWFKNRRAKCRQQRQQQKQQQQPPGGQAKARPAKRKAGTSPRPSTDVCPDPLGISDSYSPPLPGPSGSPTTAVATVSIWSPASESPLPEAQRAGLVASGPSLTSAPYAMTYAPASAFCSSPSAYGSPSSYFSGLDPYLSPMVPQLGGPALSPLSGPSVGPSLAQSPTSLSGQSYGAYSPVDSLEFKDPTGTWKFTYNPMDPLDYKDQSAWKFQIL
In short: as §1

ETV1 = ETV1 (Homo sapiens, UniProt P50549 1-477); details: protein: recombinant; tags: N-terminal GST; dsDNA, one strand shown
ETV1, sequence (P50549 whole entry): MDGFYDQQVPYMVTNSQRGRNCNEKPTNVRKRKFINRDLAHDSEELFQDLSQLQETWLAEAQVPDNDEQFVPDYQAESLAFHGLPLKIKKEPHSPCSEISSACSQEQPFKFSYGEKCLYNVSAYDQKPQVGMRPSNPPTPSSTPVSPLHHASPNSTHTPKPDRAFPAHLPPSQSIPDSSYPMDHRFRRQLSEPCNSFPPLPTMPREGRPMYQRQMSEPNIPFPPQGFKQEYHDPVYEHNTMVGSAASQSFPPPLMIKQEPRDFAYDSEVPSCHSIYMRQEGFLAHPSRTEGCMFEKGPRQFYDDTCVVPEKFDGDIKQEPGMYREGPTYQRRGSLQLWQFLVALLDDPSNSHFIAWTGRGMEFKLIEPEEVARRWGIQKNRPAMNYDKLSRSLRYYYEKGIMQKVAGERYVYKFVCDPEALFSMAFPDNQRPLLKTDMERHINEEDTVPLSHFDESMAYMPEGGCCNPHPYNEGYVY
In short: as §1

ERF = biological target: T6, ERF (Homo sapiens, UniProt P50548 1-548); details: protein: recombinant; tags: N-terminal GST; dsDNA, one strand shown
T6 sequence: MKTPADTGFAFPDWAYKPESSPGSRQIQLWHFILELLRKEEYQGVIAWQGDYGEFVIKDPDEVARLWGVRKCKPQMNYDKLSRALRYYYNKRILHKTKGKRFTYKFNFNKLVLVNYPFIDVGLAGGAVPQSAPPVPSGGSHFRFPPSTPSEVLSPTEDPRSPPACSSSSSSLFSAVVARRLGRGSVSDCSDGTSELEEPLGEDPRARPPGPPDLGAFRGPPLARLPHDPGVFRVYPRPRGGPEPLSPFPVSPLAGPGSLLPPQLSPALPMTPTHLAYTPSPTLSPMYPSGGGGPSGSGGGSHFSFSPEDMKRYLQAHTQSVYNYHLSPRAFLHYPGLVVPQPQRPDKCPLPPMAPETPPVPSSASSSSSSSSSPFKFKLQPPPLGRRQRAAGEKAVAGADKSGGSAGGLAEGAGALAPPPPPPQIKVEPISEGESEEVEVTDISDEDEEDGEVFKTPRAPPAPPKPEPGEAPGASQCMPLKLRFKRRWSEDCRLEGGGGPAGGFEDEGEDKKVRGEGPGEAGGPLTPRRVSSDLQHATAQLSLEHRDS
In short: as §1

ETV3L = biological target: T7, ETV3L (Homo sapiens, UniProt Q6ZN32 1-361); details: protein: recombinant; tags: N-terminal GST; dsDNA, one strand shown
T7 sequence: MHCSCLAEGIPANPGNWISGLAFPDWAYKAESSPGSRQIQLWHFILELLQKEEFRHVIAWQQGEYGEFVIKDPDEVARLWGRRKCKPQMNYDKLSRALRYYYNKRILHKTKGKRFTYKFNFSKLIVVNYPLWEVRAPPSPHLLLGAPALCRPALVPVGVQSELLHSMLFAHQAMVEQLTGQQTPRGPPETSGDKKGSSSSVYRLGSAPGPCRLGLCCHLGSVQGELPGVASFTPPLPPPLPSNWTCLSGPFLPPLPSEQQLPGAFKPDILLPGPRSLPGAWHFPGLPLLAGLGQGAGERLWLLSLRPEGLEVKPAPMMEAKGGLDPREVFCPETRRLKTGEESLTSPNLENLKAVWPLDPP
In short: as §1

ETS2 = biological target: T8, ETS2 (Homo sapiens, UniProt P15036 1-469); details: protein: recombinant; tags: N-terminal GST; dsDNA, one strand shown
T8 sequence: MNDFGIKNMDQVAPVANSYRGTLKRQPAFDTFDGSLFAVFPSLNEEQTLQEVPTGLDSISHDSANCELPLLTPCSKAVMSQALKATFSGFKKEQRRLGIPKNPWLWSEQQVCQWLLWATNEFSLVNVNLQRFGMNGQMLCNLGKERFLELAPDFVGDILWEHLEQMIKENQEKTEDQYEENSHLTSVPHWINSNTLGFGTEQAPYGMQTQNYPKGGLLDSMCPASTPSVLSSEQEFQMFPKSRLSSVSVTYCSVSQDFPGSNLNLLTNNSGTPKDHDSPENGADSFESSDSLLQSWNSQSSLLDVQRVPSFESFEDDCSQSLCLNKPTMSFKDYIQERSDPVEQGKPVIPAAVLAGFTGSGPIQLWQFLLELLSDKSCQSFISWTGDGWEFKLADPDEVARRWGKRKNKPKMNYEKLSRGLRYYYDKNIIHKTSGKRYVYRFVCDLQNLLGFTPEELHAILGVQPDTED
In short: as §1

SPDEF = biological target: T9, SPDEF (Homo sapiens, UniProt O95238 1-335); details: protein: recombinant; tags: N-terminal GST; dsDNA, one strand shown
T9 sequence: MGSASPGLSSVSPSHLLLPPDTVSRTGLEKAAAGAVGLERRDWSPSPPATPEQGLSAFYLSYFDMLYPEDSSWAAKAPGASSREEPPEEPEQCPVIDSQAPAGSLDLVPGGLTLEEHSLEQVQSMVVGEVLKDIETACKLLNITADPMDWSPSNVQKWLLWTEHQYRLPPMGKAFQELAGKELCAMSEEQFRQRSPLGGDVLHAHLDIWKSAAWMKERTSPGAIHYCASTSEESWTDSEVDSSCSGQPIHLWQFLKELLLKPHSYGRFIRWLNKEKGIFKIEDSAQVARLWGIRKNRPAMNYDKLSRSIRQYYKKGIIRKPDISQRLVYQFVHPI
In short: as §1

ETV7 = biological target: T10, ETV7 (Homo sapiens, UniProt Q9Y603 1-341); details: protein: recombinant; tags: N-terminal GST; dsDNA, one strand shown
T10 sequence: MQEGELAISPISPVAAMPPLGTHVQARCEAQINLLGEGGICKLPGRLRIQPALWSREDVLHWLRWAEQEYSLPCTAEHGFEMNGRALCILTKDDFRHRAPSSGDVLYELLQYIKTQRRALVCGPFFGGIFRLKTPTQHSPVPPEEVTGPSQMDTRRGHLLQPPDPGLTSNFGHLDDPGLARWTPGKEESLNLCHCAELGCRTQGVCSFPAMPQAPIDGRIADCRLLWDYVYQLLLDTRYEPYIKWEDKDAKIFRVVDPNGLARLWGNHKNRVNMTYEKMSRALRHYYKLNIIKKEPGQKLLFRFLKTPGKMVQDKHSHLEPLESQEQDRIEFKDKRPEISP
In short: as §1

ELF5 = biological target: T11, ELF5 (Homo sapiens, UniProt Q9UKW6-2 1-255); details: protein: recombinant; tags: N-terminal GST; dsDNA, one strand shown
T11 sequence: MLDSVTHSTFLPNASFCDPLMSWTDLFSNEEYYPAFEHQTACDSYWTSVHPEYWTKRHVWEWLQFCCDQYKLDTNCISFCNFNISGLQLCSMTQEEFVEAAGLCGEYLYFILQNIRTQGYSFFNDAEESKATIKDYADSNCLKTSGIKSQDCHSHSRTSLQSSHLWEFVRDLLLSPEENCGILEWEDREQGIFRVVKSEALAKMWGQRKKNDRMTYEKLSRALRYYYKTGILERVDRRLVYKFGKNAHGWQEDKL
In short: as §1

ETV3 = biological target: T12, ETV3 (Homo sapiens, UniProt P41162-2 1-143); details: protein: recombinant; tags: N-terminal GST; dsDNA, one strand shown
T12 sequence: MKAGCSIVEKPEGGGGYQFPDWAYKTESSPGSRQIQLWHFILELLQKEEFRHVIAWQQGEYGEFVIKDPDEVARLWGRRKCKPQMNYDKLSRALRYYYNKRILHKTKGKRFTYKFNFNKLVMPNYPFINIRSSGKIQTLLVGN
In short: as §1

ETV6 = ETV6 (Homo sapiens, UniProt P41212 1-452); details: protein: recombinant; tags: N-terminal GST; dsDNA, one strand shown
ETV6, sequence (P41212 whole entry): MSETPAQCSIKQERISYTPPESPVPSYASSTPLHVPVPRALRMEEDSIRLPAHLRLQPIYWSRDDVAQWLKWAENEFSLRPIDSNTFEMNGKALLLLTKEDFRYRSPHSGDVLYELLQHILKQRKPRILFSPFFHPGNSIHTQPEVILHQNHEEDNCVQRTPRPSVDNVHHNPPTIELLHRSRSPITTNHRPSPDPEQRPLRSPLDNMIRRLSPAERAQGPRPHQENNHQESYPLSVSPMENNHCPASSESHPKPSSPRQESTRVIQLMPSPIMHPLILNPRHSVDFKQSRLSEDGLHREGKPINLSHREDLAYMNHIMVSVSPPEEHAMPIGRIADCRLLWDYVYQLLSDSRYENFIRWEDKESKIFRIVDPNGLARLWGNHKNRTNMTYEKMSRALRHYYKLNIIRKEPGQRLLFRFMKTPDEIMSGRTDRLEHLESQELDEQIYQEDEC
In short: as §1

AAGATG
binding signal (FEV): 1.01 fold enrichment (6-mer frequency, TF over GST control)
binding signal (ETV5): 1.14 fold enrichment (6-mer frequency, TF over GST control)
binding signal (HSF1): 1.19 fold enrichment (6-mer frequency, TF over GST control)
binding signal (SPIC): 1.1 fold enrichment (6-mer frequency, TF over GST control)
binding signal (ELF4): 1.24 fold enrichment (6-mer frequency, TF over GST control)
binding signal (ELK4): 1.22 fold enrichment (6-mer frequency, TF over GST control)
binding signal (ETV2): 1.13 fold enrichment (6-mer frequency, TF over GST control)
binding signal (ELF3): 1.19 fold enrichment (6-mer frequency, TF over GST control)
binding signal (CRX): 1.27 fold enrichment (6-mer frequency, TF over GST control)
binding signal (ETV1): 1.12 fold enrichment (6-mer frequency, TF over GST control)
binding signal (ERF): 1.18 fold enrichment (6-mer frequency, TF over GST control)
binding signal (ETV3L): 1.12 fold enrichment (6-mer frequency, TF over GST control)
binding signal (ETS2): 1.16 fold enrichment (6-mer frequency, TF over GST control)
binding signal (SPDEF): 1.1 fold enrichment (6-mer frequency, TF over GST control)
binding signal (ETV7): 1.12 fold enrichment (6-mer frequency, TF over GST control)
binding signal (ELF5): 1.14 fold enrichment (6-mer frequency, TF over GST control)
binding signal (ETV3): 1.09 fold enrichment (6-mer frequency, TF over GST control)
binding signal (ETV6): 1.2 fold enrichment (6-mer frequency, TF over GST control)
